Reference: PubChem BioAssay AID686978 (National Center for Advancing Translational Sciences (NCATS), 2013)
Screen size: about 420,000 compounds; about 64,000 (15%) were called active. About 27% were inconclusive and are not listed. Only a sample is shown. Values without a mark were called inactive. The call rests on the fitted dose curve; in most records, active means well fitted inhibition curve with a large enough effect; inconclusive means small, poorly fitted or top-dose-only effect; inactive means flat fitted curve, though single readings scatter.

Test: qHTS for Inhibitors of human tyrosyl-DNA phosphodiesterase 1 (TDP1): qHTS in cells in absence of CPT; further: nearly all actives have a fitted effect of over 55% in size
Settings: DT40 Tdp1-/- hTDP1 cells, no CPT, ATP luminescence, 48 h; activity change, negative = growth inhibition: at 46.2 µM (top of the series)
Source text: Human tyrosyl-DNA phosphodiesterase 1 (TDP1) is a novel repair gene, and we propose to use it as a new target for anticancer drug development. TDP1 is not an essential protein, but under treatment with topoisomerase I poison (camptothecin: CPT), TDP1 works as a critical factor for cell survival. To directly identify novel TDP1 inhibitors active in a cellular environment, we have knocked-out the Tdp1 gene in chicken DT40 cells (Tdp1-/-) and generated a complemented counterpart cells that contains a stable transfection of the human TDP1 gene (Tdp1-/-;hTDP1 cells). For the primary screen, Tdp1-/-;hTDP1 cells will be exposed to small molecules in the presence or absence of CPT, and their growth kinetics will be evaluated after 48 hours by measuring ATP activity. […] The hit compounds will then be evaluated in the presence or absence of CPT using Tdp1-/- cells. […] In tertiary assays, biochemical gel-based assays will be used to assess whether the hit compounds specifically target TDP1.
To this end, we have screened this cell line against the MLSMR in two primary screens. In one screen we add CPT and in the other we screen in the absence of CPT; this AID represents the screen where CPT was absent.
NIH Chemical Genomics Center [NCGC]
NIH Molecular Libraries Probe Centers Network [MLPCN]
Assay Submitter (PI): Yves Pommier, NCI
DT40-hTDP1 cells without 20 nM Camptothecin (add 20 microL of DMSO in 1 L of cell culture medium) were dispensed at 400 cells/5microL/well in tissue culture treated 1536-well white wall/solid bottom assay plates (Greiner Bio-One North America, NC, U.S.A.) using a Multidrop Combi 8 channel dispenser (Thermo Fisher, Waltham, MA, USA). 23 nL compounds and controls were transferred using the pin tool (Kalypsys, San Diego, CA, USA) to the assay plates. The assay plates were then incubated at 37 masculineC for a minimum 48 hr. Three microL of Cell Titer Glo solution was added to the plates and incubated at RT in dark for 30 min. Luminescence was read using ViewLux (Perkin Elmer) with 1 sec exposure slow speed, high gain and 2x binning.
On the % scale 0 is the no-effect control and ±100 the full control effect; potency means the concentration at half of the fitted maximal effect.

SMILES | activity change, negative = growth inhibition | Potency
Cc1ccc(N(CC(=O)NCC2CCCO2)C(=O)CNS(=O)(=O)c2ccc(Cl)cc2)cc1 (stereo not drawn) | -25.4% | –
CC(=O)NC1C(Oc2ccc(C)cc2)OC2COC(c3ccco3)OC2C1O (stereo not drawn) | -25.2% | –
CCCC1C(c2ccccc2)C(C#N)(C#N)C2(C#N)CC1(N)NC2=O (stereo not drawn) | 2.33% | –
O=C(N/N=C/c1ccc(OCC2COCCO2)cc1)c1ccc(Br)cc1 (stereo not drawn) | – | 18.4 µM (active)
COc1ccc(-c2noc(CNC(=O)C(C)Oc3ccccc3)n2)cc1 (stereo not drawn) | -7.43% | –
CCOC(=O)C1(CC2CCCCO2)CCN(Cc2nc(-c3cccs3)oc2C)CC1 (stereo not drawn) | – | 16.4 µM (active)
Cc1ccnc(NC(=O)CCCOc2ccccc2)c1 | -0.626% | –
COc1ccccc1CN1CCC(CNC(=O)c2cnn(-c3cccc(Cl)c3)c2C2CCN(C(=O)OC(C)(C)C)CC2)CC1 | – | 5.8 µM (active)
O=C1CC(=O)Nc2cc(S(=O)(=O)N3CCN(c4cccc(C(F)(F)F)c4)CC3)ccc2N1 | 9.11% | –
CN(Cc1cn(Cc2ccc(C(F)(F)F)cc2)nn1)C1CN(Cc2cn(Cc3ccc(C(F)(F)F)cc3)nn2)S(=O)(=O)C1 (stereo not drawn) | – | 4.61 µM (active)
Cc1ccccc1Cn1nc(C)c(NC(=O)C(F)(F)F)c1C | 9% | –
O=C(CN1C(=O)NC2(CCCCCCC2)C1=O)NCc1ccc(F)cc1 | -0.899% | –
CCc1cc2c(N3CCN(c4nnc(CC)s4)CC3)ncnc2s1 | – | 8.2 µM (active)
O=C(O)c1ccccc1OCc1ccccc1Cl | 0.336% | –
COc1ccccc1N1CCN(Cc2nnnn2CCc2ccccc2)CC1 | -21.4% | –
COC(=O)C1[C@H]2SC(C)(C)C(C(=O)OC)N2C(=O)N1Cc1nc2ccccc2s1 (stereo partly drawn) | -3.96% | –
Cc1cc(N=CC2=C(O)CCCC2=O)no1 | -0.68% | –
COc1ccc(CCC(=O)OCC(=O)Nc2ccc(C)c(S(=O)(=O)N(C)C)c2)cc1 | -4.58% | –
O=C(NOCc1ccccc1)c1cccc([N+](=O)[O-])c1 | -4.33% | –
CC(=O)Nc1ccc(/C=N/Nc2ccc(C(=O)c3c(C)cc4ccccn34)cc2[N+](=O)[O-])cc1 | – | 11.6 µM (active)

SMILES | activity change, negative = growth inhibition | Potency
Cn1c(=S)sc2ccc3ccccc3c21 | -26.6% | –
COc1ccc([N+](=O)[O-])cc1NC(=O)CC1SC(=Nc2cccc(C)c2C)N(/N=C(\C)c2ccc(C)cc2)C1=O (stereo not drawn) | -1.02% | –
Cc1c(C(=O)CN2CCOCC2)[nH]c2ccccc12 | -6.49% | –
COc1cc2ccccc2cc1C(=O)Nc1nc(C)c(C(C)=O)s1 | -13.2% | –
O=C(NCc1ccccc1)C1CCCN(c2nc3ccsc3c(=O)s2)C1 (stereo not drawn) | -22.8% | –
O=C(NCCN1CCOC1=O)C1CCC(=O)N(CCc2ccc(Cl)cc2)C1 (stereo not drawn) | 2.23% | –
COc1ccc(CN2CN(C3CCCC3)CSC2=S)cc1 | – | 4.61 µM (active)
O=C(COC(=O)c1cc2c(s1)CCCC2)NCc1ccccc1Cl | -5.8% | –
Cc1cccc(NC(=O)c2nc(S(=O)(=O)Cc3ccccc3)ncc2Cl)c1 | – | 2.06 µM (active)
COC(=O)[C@@H](NC(=O)NCc1cccc(OC)c1)C(C)C | -10.4% | –
COc1ccc(/C=N/Nc2nc(-c3ccc(C)cc3)c(C#N)c(=O)[nH]2)cc1 | -13.2% | –
CCCCCCCCCCOC(=O)C[N+](C)(C)CC1CCCCC1O (stereo not drawn) | -24.1% | –
COc1ccc(-c2nnc(SC(C)C#N)o2)cc1 (stereo not drawn) | -7.87% | –
O=C(Cc1ccccc1)NC(=S)Nc1ccc(N2CCCCC2)cc1 | – | 23.1 µM (active)
CCOc1cc(/C=C2/C(=N)N3OC(C)=CC3=NC2=O)ccc1OC | -2.7% | –
O=C(CSCc1c(Cl)cccc1Cl)NN1C(=O)c2ccccc2C1=O | -2.81% | –
CCOc1ccc(/C=N/Nc2nncc(-c3ccccc3)n2)cc1OC | – | 14.6 µM (active)
O=C1CC(Cc2ccc(Cl)cc2)C(=O)N1c1cc(Cl)ccn1 (stereo not drawn) | 5.45% | –
CC(=O)c1ccc(NC(=O)c2ccc3c(Cl)c4c(nc3c2)CCCC4)cc1 | – | 18.4 µM (active)
O=C(CCCCCn1c(=O)[nH]c2ccccc2c1=O)NCCc1c[nH]c2ccccc12 | -21% | –

SMILES | activity change, negative = growth inhibition | Potency
C=CCOc1ccccc1CNn1c(C)n[nH]c1=S | -17.6% | –
CC(=O)Nc1nc(N(C)C)nc(N(C)C)n1 | -5.59% | –
Cc1cccc(N=C2NC(=O)CS2)c1C | 3.53% | –
O=C(Nc1ccc2c(c1)OCO2)c1cc(-c2cccc(Cl)c2)on1 | -24% | –
Cc1ccc(C(=O)N2CCc3cc(CNC(=O)c4ccc(Br)cc4)ccc32)cc1 | – | 14.6 µM (active)
COc1cccc(N2CC(C(=O)NCc3n[nH]c(=O)c4ccccc34)CC2=O)c1 (stereo not drawn) | -16.6% | –
O=C(C1CC(=O)N(C2CCCCC2)C1)N1CCN(c2ccccc2)CC1 (stereo not drawn) | -17.8% | –
Cc1cc2c(cc1S(=O)(=O)NCc1ccc(Cl)cc1)OCC(=O)N2 | 2.83% | –
CSCCC(=O)N1CCCC(CNC(=O)c2ccccc2Cl)C1 (stereo not drawn) | -18.6% | –
N#Cc1ccc(-c2cccs2)nc1SCc1ccc(Br)cc1 | -9.03% | –
CCOC(=O)C1(Cc2cccc(OC)c2)CCCN(C(=O)CCSC)C1 (stereo not drawn) | -24.5% | –
Cc1ccccc1C(=O)N1CCN(c2ccc(NC(=O)c3cccs3)cc2)CC1 | – | 16.4 µM (active)
O=C(CCNC(=O)c1ccc(Cl)cc1)NC1CCCc2ccccc21 (stereo not drawn) | 4.52% | –
COc1cc(OC)cc(C(=O)Nc2nnc(SCC(=O)NCC3CCCO3)s2)c1 (stereo not drawn) | 5.33% | –
CCOC(=O)N1CCc2c(sc3c2c(=O)n(Cc2ccccc2)c(=O)n3CC(=O)Nc2cccc(C)c2)C1 | -10% | –
CCN(CC)CCn1c2ccc(Cl)cc2c2nc(C)sc21 | – | 23.1 µM (active)
CN(Cc1ccc(F)cc1)C(=O)CN1C(=O)c2ccccc2S1(=O)=O | -8.82% | –
Cc1nnc(SCC(=O)NC2CCCC2)s1 | -4.15% | –
